Data taken from PubChem BioAssay AID624305 (National Center for Advancing Translational Sciences (NCATS), 2012).
Records with an inconclusive call do not appear. Active and inactive are the calls of the source. Calls come from the whole dose curve; as a rule, active = well fitted activation curve with a large enough effect; inconclusive = small, poorly fitted or top-dose-only effect; inactive = no such curve, though single readings can be large or run the other way.

Experiment: qHTS assay for re-activators of p53 using a Luc reporter: Hit Validation; note: nearly all actives have a fitted effect of over 75% in size; for activation: 0% is about no effect
Details: p53-responsive luciferase reporter cells, luminescence, H1299 line expressing heat-sensitive Ala138Val p53; series mostly up to 46.1 µM; activation: at the top concentration
How it was run: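 Hit confirmation with a 1:5 dilution series, at 37 deg C for 24 hrs, in H1299 cells co-expressing temperature-sensitive p53-A138V and p53-responsive luciferase. Nocodazole served as control; luminescence read after 10 min with detection reagent.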
Potency is the fitted concentration of half-maximal effect.

activation, inactive:
O=C(NNC(=O)C1CCCO1)c1ccccc1Cl (stereo not given) -6.25%
CCC(=O)c1ccc(OC(=O)Cc2ccc(OC)cc2)cc1 4.69%
Cc1cc(NC(c2cccnc2)c2ccc3cccnc3c2O)no1 (stereo not given) 128%
O=S(=O)(CCOc1ccccc1)c1nc2ccccc2[nH]1 -10.9%
Cc1ccc(S(=O)(=O)NCC(=O)N2CCc3ccccc3C2)cc1 -22.4%
COc1ccc(N=C(N)SCc2ccccn2)cc1 28.6%
NC(=O)c1ccc(-n2c(CCC(=O)O)ccc2-c2cccs2)cc1 -8.33%
COc1ccc(CCNC(=O)/C=C/c2ccc(S(=O)(=O)N3CCOCC3)cc2)cc1 0.521%
O=C(NNC(=O)c1ccc(Cl)cc1Cl)c1ccncc1 -28.8% [at 9.22 µM]
CC(C)(C)c1cc(-n2ccnc2)n2ncc(-c3ccc(Cl)cc3)c2n1 0.521%
O=C(CSc1ccccc1)Nc1ccc(-c2nc3ccccc3[nH]2)cc1 76.6%
Cc1ccc(NC(=O)C2CCCO2)cc1[N+](=O)[O-] (stereo not given) 12%
O=C(CCc1nc(-c2ccccc2)no1)N1CCCC1 42.2%
COc1ccc(CCC(=O)NC(C)C2CCCO2)cc1 (stereo not given) -26%
CCOc1ccc(-c2cnc3ccccc3n2)cc1 -85.9%
C/C(=N\NC(=S)NC1CCCCC1)c1ccccc1 -80.2%

Potency, active:
O=C(/C=C/c1cnc2ccccc2n1)NC12CC3CC(CC(C3)C1)C2 9.2 µM
Cc1cc(N2CCCCC2)n2ncc(-c3ccc(Cl)cc3)c2n1 0.82 µM
COc1cc(N/N=C/c2ccccc2O)ncn1 25.9 µM
COc1ccc2nc(SCc3ccccc3)nc(C)c2c1 1.46 µM
